Molecules are shown by their SMILES. Results filed as inconclusive are left out. Values without a mark were called inactive. The call rests on the fitted dose curve; in most records, active means well fitted cell-killing curve with a large enough effect in the repeat runs; inconclusive means weak or mixed curves, or effect the other way; inactive means no such curve, though single readings can be large or run the other way.
On the % scale 0 is the no-effect control and ±100 the full control effect.

The assay is described as follows: qHTS assay for small molecule activators of the heat shock response signaling pathway - cell viability counter screen (AID 743209). Further: nearly all actives have a fitted effect of over 50% in size. Particulars: HSE-bla HeLa viability, CellTiter-Glo luminescence, 5 h; series mostly up to 62.6 µM; activity change, negative = cytotoxicity: at the top concentration. From the text: U.S. Tox21 Program National Center for Advancing Translational Sciences [NCATS] NIH Chemical Genomics Center [NCGC] U.S. Environmental Protection Agency [EPA] National Institutes of Environmental Health Sciences [NIEHS] National Toxicology Program [NTP] U.S. Food and Drug Administration [FDA] Tox21 Assay Overview: Various chemicals, environmental and physiological stress conditions may lead to the activation of heat shock response/ unfolded protein response (HSR/UPR). There are three heat shock transcription factors (HSFs) (HSF-1, -2, and -4) mediating transcriptional regulation of the human HSR. To identify the compounds that activate HSR signaling, HSE-bla HeLa cell line (Invitrogen, Carlsbad, CA, USA) containing a beta-lactamase reporter gene under the control of the heat shock response elements was used to screen Tox21 10K compound library. The cytotoxicity of the Tox21 compound library against the HSE-bla HeLa cell line was tested in parallel by measuring the cell viability using CellTiter-Glo assay (Promega, Madison, WI) in the same wells.
Tox21 Assay Protocol Summary: The CellSensor HSE-bla HeLa cells (Invitrogen, Carlsbad, CA, USA) were dispensed at 1500 cells/6uL/well into 1536-well black wall/clear bottom plates using a Multidrop combi (Thermo Fisher Scientific, Waltham, MA) dispenser. After the assay plates were incubated at 37 C and 5% CO2 overnight, 23 nL of compounds dissolved in DMSO, positive controls or DMSO only was transferred to the assay plate by a Pintool station (Kalypsys, San Diego, CA). The plates were incubated at 37 C for 5 h. After 1 uL of LiveBLAzerTM B/G FRET substrate was added using a Flying Reagent Dispenser (FRD, Beckman Coulter, Indianapolis, IN, USA), the plates were incubated at room temperature for 2.5 h, and fluorescence intensity was measured by an Envision plate reader (PerkinElmer, Shelton, CT). For cell viability readout that measures cytotoxicity, 3 ul/well of CellTiter-Glo reagent was added into the assay plates using a FRD. After 30 min incubation at room temperature, the luminescence intensity in the plates was measured using a ViewLux (PerkinElmer) plate reader.
A general note: Quantitative high-throughput screening tests each substance at several concentrations.
On to `CCN1CC(CCN2CCOCC2)C(c2ccccc2)(c2ccccc2)C1=O` (stereo not given), for which the “activity change, negative = cytotoxicity” value was 18.5%.
`CCCCCCCCCC#N`: the “activity change, negative = cytotoxicity” value was 1.6%.
As for `CC1=NN(c2cc(Cl)c(S(=O)(=O)O)cc2Cl)C(=O)C1N=Nc1ccc(S(=O)(=O)O)cc1` (stereo not given), the figure is 4.54%; as for `c1ccc(CN(CC2=NCCN2)c2ccccc2)cc1`, 11.2%; as for `CCCCCCCCc1ccc(S(=O)(=O)O)cc1`, -13.5%.
As for `NS(=O)(=O)c1cc(-c2nn[nH]n2)c(NCc2cccs2)cc1Cl`, the figure is 4.08%; as for `CCC(=O)Nc1ccc(O)cc1`, 5.24%.
The same measure for `CC(C)C(=O)OC/C=C/c1ccccc1`: 12.7%.
In the case of `CCCCOc1cc(C(=O)NCCN(CC)CC)c2ccccc2n1`, the “activity change, negative = cytotoxicity” value is 10.6%.
As for `C=CC(C)(O)CC/C=C(\C)CCC=C(C)C` (stereo not given), the figure is -6.69%.
Consider `CCCOc1ccc2c(c1)CC[C@@H]1[C@@H]2CC[C@]2(C)C(OC)CC[C@@H]12` (stereo not given in full), for which the “activity change, negative = cytotoxicity” value is -5.64%.
The same measure for `CN1CCN(c2c(F)cc3c(=O)c(C(=O)O)cn4c3c2SCC4)CC1`: -8.03%; for `Cc1cc(S(=O)(=O)O)c(N)cc1Cl`: -3.12% [at 81.1 µM].
As for `Clc1cccc(-c2cc(Cl)cc(Cl)c2)c1`, the figure is 1.55%.
The same measure for `CCOC(=O)NCCC[Si](OCC)(OCC)OCC`: 6.28%; for `COC(=O)c1ccc2cc(C(=O)OC)ccc2c1`: -17.5% [at 29.1 µM].
Turning to `NC(Cc1ccc(F)cc1)C(=O)O` (stereo not given), the activity change, negative = cytotoxicity was -7.91% [at 5.95 µM].
In the case of `CC1(O)CSC(C)(O)CS1` (stereo not given), the “activity change, negative = cytotoxicity” value was -5.21%.
For `Cc1ccccc1C(=O)Nc1ccc(C(=O)N2CCCC(O)c3cc(Cl)ccc32)c(C)c1` (stereo not given), the “activity change, negative = cytotoxicity” value was 5.35%.
Regarding `CC(C)S`, the “activity change, negative = cytotoxicity” value was 2.02% [at 81.1 µM].
As for `CO[Si](C)(C)OC`, the figure is -1.57%; as for `COC(=O)/C=C(/C)N`, -6.75%; as for `CC(CNC1CCCCC1)OC(=O)c1ccccc1` (stereo not given), -5.93%.
As for `C[C@@H]1CN(c2c(F)c(N)c3c(=O)c(C(=O)O)cn(C4CC4)c3c2F)C[C@H](C)N1`, the figure is 8.67% [at 29.1 µM]; as for `Nc1ccc(Oc2ccc(N)c(N)c2)cc1`, 3.14%; as for `N#CSCC(=O)O`, 2.63%.
On to `OCCN1CCN(CCO)CC1`, for which the “activity change, negative = cytotoxicity” value is -5.75% [at 81.1 µM].
Regarding `CCCCNC(=S)NCCCC`, the “activity change, negative = cytotoxicity” value is -8.41%.
As for `CC(=O)N(CC(O)CN(C(C)=O)c1c(I)c(C(=O)NCC(O)CO)c(I)c(C(=O)NCC(O)CO)c1I)c1c(I)c(C(=O)NCC(O)CO)c(I)c(C(=O)NCC(O)CO)c1I` (stereo not given), the “activity change, negative = cytotoxicity” value was 10.4%.
As for `NCCC(O)(P(=O)(O)O)P(=O)(O)O`, the figure is 1.94%; as for `Cc1c(-c2ccccc2)oc2c(C(=O)OCCN3CCCCC3)cccc2c1=O`, -19.1%; as for `ClC(Cl)Cl`, 6.22%.
As for `CS(=O)(=O)c1ccc([C@@H](O)[C@@H](CF)NC(=O)C(Cl)Cl)cc1`, the figure is 0.94%; as for `Cc1nnc(SCC2=C(C(=O)O)N3C(=O)[C@@H](NC(=O)Cn4cnnn4)[C@H]3SC2)s1`, 1.97%.
Regarding `CCCCCCCOC(=O)CCC`, the “activity change, negative = cytotoxicity” value is -0.409%.
For `Cc1ccc(C=O)s1`, the “activity change, negative = cytotoxicity” value is 7.31%.
As for `C1CCOC1`, the “activity change, negative = cytotoxicity” value was -2.48% [at 81.1 µM].
In the case of `CCCCCCCCOC(=O)CCCCCCCCC(=O)OCCCCCCCC`, the “activity change, negative = cytotoxicity” value is -1.4%.
In the case of `NNS(=O)(=O)c1ccc(Oc2ccc(S(=O)(=O)NN)cc2)cc1`, the “activity change, negative = cytotoxicity” value was -4.09%.
Consider `CCOC(=O)c1cc(=O)c2c(OCC(COc3cccc4oc(C(=O)OCC)cc(=O)c34)OC(=O)[C@@H](N)CCCCN)cccc2o1`, for which the “activity change, negative = cytotoxicity” value is -0.749%.

The values above are taken from PubChem BioAssay (Tox21).
